Pf Dd2 growth = qHTS Primary assay for Inhibitors of Plasmodium falciparum Dd2 growth in vitro. P. falciparum Dd2 growth, SYBR Green, 72 h. Potency, µM (highest dose often 28.9 µM), hits mostly inhibitors. actives 4.3% (n = 120,000); active = well fitted inhibition curve with a large enough effect; note: nearly all actives have a fitted effect of over 65% in size
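Infected erythrocytes (Dd2, 0.3% parasitemia, 2.5% hematocrit final) are added to compound in RPMI-1640/Albumax II medium, grown 72 h at 37C in low oxygen, then lysed with saponin/Triton-X containing SYBR Green and read by fluorescence.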
Hits are given with their value; i = inactive; [ ] = another dose, or the depositor's remark. Shown is part of a subset that was picked to be rich in hits.

SMILES	Pf Dd2 growth
CC(NC(=O)Cc1cccn1-c1cccc(Cl)c1)c1ccccn1 (stereo unspecified)	i
CN1CCC(Oc2nccnc2N2CCc3ccccc32)C1 (stereo unspecified)	2.8µM
O=C(CN1CC2CC(C1)[C@H]1CCCC(=O)N1C2)NCC1CCCCC1 (stereo partly specified)	i
CCOC(=O)c1ccc(NC(=O)CCc2c(C)nc3cc(-c4ccc(OC)cc4OC)nn3c2C)cc1	5µM
O=C(NC1CCCC1)c1ccc2c(=O)n(Cc3ccccc3)c(SCc3ccccc3)nc2c1	i
CS(=O)(=O)N1C[C@H]2CCN(Cc3ccccc3F)C[C@H]21	i
Cc1ccccc1Cc1noc(-c2nc(-c3ccc4c(c3)OCO4)no2)n1	i
CCN(CC1CCCO1)C(=O)C1CCN(c2nc(-c3ccccc3)nc3c2CCC3)CC1 (stereo unspecified)	11µM
O=C(N[C@@H](Cn1cc(Br)c(=O)[nH]c1=O)C(=O)O)C1CCC1	i
COc1ccc(CN2Cc3cc(NC(=O)c4ccc(Cl)cc4)ccc3OC(C)C2=O)c(OC)c1 (stereo unspecified)	i
COc1ccccc1-c1nnc([C@H]2CCN(Cc3ccc(F)cc3)C2)o1	i
Cc1ccc(-n2c(-c3ccco3)nc3c(cnn3-c3ccccc3C)c2=O)cc1	i
COc1ccc(S(=O)(=O)N(CCc2ccccc2)CC(=O)NCc2ccccc2)cc1	i
CCC1=Nc2cc(C(=O)NC3CCCC3)ccc2Sc2ccc(Cl)cc21	4.5µM
CNc1ncccc1C(=O)N1CCC(O)(c2ccc(C)cn2)CC1	i
Cc1ccc(S(=O)(=O)Nc2ccc3c(c2)CN(Cc2ccccc2)C(=O)CO3)cc1	i
COc1ccc(CCNC(=O)c2ccc3c(Cl)c4c(nc3c2)CCCC4)c(OC)c1	i
COc1ccccc1-c1cc(C(=O)NCc2cccnc2)nn2cccc12	i
COCCN1CCC(N2CCN(C(=O)CC3CCCC3)CC2)C1=O (stereo unspecified)	i
COc1ccc(S(=O)(=O)c2c(Nc3cccc(C)c3C)sc(C(=O)c3ccccc3)c2N)cc1	10µM
COc1ccccc1CNC(=O)[C@H]1C[C@@H](O)[C@H](O)[C@@H]2N=C(Nc3ccc(C)cc3)S[C@@H]21	i
CC(C)C1=NOC2(CCN(Cc3ccc(C(F)(F)F)cc3)CC2)C1	i
CC(C)SCC(=O)N1CCCC(N2CCN(c3ccc(F)cc3)CC2)C1 (stereo unspecified)	i
Clc1cccnc1-c1cc(NCc2ccccn2)nc2[nH]ccc12	8.9µM
Cn1cccc1C(=O)NC[C@H]1O[C@@H](CO)[C@@H](O)[C@H]1N1CCOCC1	i
SMILES	Pf Dd2 growth
COCCN1C(=O)c2ccccc2C(C(=O)Nc2nc(C(=O)OC)c(C(C)C)s2)C12CCCC2 (stereo unspecified)	11µM
Cc1noc(C2CCCCCN2C(=O)NCC(C)C)n1 (stereo unspecified)	i
O=C(CCn1ccc(=O)[nH]c1=O)N1CCc2nc(-c3ccccc3)[nH]c2C1	i
Cc1cccc(OCC(=O)N2CCC3(CC2)NC(=O)N(Cc2ccccc2)C3=O)c1	i
OCC1(CCOc2ccccc2)CCCN(c2ncnc3sccc23)C1 (stereo unspecified)	i
CC(=O)Nc1ccc2c(c1)nc1n2[C@@H](CNC2CCOCC2)COC1	i
Cc1cc(Nc2cccc(F)c2)n2nc(-c3ccco3)nc2n1	i
O=C(Cc1ccccc1)NC1CCN(c2cc(-c3ccccc3)[nH]n2)CC1	i
COCCCN1CCCC2(CCN(C(=O)NCc3cccc(F)c3)C2)C1=O (stereo unspecified)	i
CC(=O)NCC(=O)N1CCC(N2C(=O)C(OCC3CC3)C23CCOCC3)CC1 (stereo unspecified)	i
COCC(=O)N1CCC(Oc2ccccc2C(=O)N2C[C@H]3CC[C@H]2C3)CC1	i
O=C(NCCc1ccccc1)N1CCCC(Cn2cnc3cccnc32)C1 (stereo unspecified)	i
O=C(NCc1ccco1)c1ccc(Cn2c(SCc3ccccc3)nc3cccnc32)cc1	i
CCc1ccc(NC(=O)Cn2c(C)cc3nc4n(c(=O)c32)CCCCC4)cc1	i
CCOC(=O)c1ccccc1NC(=O)c1cnn(-c2ccc(OC)cc2)c1C1CCN(C(=O)OC(C)(C)C)CC1	i
O=C(N[C@H](c1ccccn1)C1CC(O)C1)c1cccc(Cn2cccn2)c1 (stereo partly specified)	i
CCCC1c2nccn2CCCN1C(=O)c1noc(C)c1COC (stereo unspecified)	i
COc1cccc(C(=O)N2CCC3(CC2)N=C(c2ccc(Br)cc2)NO3)c1	7.9µM
COc1ccc(NC(=O)Cn2c(SCc3cc(C)ccc3C)nc3ccncc32)c(OC)c1OC	i
COc1cccc(C(=O)N2CCC(c3n[nH]c(=O)n3-c3ccccc3)CC2)c1OC	i
O=C(Nc1ccc(C(F)(F)F)cc1)C1CCC(CNS(=O)(=O)c2cccc3nsnc23)CC1 (stereo unspecified)	2.8µM
Cc1ccsc1C(=O)N1CCC(O)(c2ccccc2)[C@H](N(C)C)C1 (stereo partly specified)	i[5.79 µM]
COc1ccc(Cl)cc1NC(=O)CCC1CCCN(C(=O)CCCN2CCCC2=O)C1 (stereo unspecified)	i
CCNC(=O)N1CCC(CCOC)(NC(=O)c2cccs2)CC1	i
COc1ccccc1OCCn1c(NC(=O)c2ccccc2Cl)nc2ccccc21	i
SMILES	Pf Dd2 growth
O=C(CN1CCCc2nc(C3CC3)ncc2C1=O)NCCc1c[nH]c2ccccc12	10µM
CCOC(=O)c1c(S(=O)(=O)N2CCCC(C(=O)Nc3cc(C)ccn3)C2)c(C)n(C)c1C (stereo unspecified)	i
CCOc1ccc(NC(=O)Cn2cc(C(=O)c3ccc(C)cc3)c(=O)c3cc4c(cc32)OCO4)cc1	i
O=C(Cc1ccccc1)N1CC[C@H]2COC(=O)N2c2cc(F)ccc2C1	i
Cc1cccc(-n2cc(CN3CCCC(C)(O)C3)c(-c3cccc(F)c3)n2)c1 (stereo unspecified)	8.91µM
COc1ccc(-c2noc([C@@H]3C[C@H](NCc4ccc(N(C)C)cc4)CN3C)n2)cc1	13µM
CCc1ccccc1N1C(=O)N(CC(=O)c2ccc(OC)cc2)c2ccccc2S1(=O)=O	i
COc1ccc(-c2ccc3nnc(CNC(=O)COc4cccc(C)c4)n3n2)cc1	i
CC/C=C\CCc1c(-c2ccccc2)ncn1CCN1CCN(C)CC1	4.5µM
O=S(=O)(c1ccccc1Cl)N1CCCC(CO)(Cc2cccc(Cl)c2)C1 (stereo unspecified)	i
CN(C)c1cccc(NC(=O)C2=NO[C@@H]3CN(Cc4ccc(F)cc4)C[C@H]23)c1	i
O=C(NCc1ccco1)c1cc2n(n1)CC(c1ccc3c(c1)OCO3)OC2 (stereo unspecified)	i
Cc1cnc(C)c(N2CCN(CC3(O)CCNC3)CC2)n1 (stereo unspecified)	i
CCN1CCC2(CCC1=O)CN(Cc1cccc3cccnc13)CCN2C (stereo unspecified)	i
Cn1c(SCC(=O)Nc2nc3ccccc3s2)ncc(C(=O)Nc2ccccc2)c1=O	i
CCc1cccc(OCC(=O)Nc2ccc(S(=O)(=O)Nc3ncccn3)cc2)c1	i
CC(=O)Nc1ccc(CN2CCn3c(nnc3C3CCNCC3)C2)cc1	i
CC(C)NC(=O)c1cc(-c2ccc(S(C)(=O)=O)cc2)c2cnn(C)c2n1	3.2µM
